{"source": "PubChem BioAssay (NCATS)", "note": "This is one part of the list. Results filed as inconclusive are left out. Activity calls are given as the source filed them. The call rests on the fitted dose curve. Potency means the concentration at half of the fitted maximal effect.", "data": [{"target": "Polyprotein P1234 (Chikungunya virus (strain S27-African prototype)) (UniProt Q8JUX6)", "sequence (Q8JUX6 whole entry, looked up)": "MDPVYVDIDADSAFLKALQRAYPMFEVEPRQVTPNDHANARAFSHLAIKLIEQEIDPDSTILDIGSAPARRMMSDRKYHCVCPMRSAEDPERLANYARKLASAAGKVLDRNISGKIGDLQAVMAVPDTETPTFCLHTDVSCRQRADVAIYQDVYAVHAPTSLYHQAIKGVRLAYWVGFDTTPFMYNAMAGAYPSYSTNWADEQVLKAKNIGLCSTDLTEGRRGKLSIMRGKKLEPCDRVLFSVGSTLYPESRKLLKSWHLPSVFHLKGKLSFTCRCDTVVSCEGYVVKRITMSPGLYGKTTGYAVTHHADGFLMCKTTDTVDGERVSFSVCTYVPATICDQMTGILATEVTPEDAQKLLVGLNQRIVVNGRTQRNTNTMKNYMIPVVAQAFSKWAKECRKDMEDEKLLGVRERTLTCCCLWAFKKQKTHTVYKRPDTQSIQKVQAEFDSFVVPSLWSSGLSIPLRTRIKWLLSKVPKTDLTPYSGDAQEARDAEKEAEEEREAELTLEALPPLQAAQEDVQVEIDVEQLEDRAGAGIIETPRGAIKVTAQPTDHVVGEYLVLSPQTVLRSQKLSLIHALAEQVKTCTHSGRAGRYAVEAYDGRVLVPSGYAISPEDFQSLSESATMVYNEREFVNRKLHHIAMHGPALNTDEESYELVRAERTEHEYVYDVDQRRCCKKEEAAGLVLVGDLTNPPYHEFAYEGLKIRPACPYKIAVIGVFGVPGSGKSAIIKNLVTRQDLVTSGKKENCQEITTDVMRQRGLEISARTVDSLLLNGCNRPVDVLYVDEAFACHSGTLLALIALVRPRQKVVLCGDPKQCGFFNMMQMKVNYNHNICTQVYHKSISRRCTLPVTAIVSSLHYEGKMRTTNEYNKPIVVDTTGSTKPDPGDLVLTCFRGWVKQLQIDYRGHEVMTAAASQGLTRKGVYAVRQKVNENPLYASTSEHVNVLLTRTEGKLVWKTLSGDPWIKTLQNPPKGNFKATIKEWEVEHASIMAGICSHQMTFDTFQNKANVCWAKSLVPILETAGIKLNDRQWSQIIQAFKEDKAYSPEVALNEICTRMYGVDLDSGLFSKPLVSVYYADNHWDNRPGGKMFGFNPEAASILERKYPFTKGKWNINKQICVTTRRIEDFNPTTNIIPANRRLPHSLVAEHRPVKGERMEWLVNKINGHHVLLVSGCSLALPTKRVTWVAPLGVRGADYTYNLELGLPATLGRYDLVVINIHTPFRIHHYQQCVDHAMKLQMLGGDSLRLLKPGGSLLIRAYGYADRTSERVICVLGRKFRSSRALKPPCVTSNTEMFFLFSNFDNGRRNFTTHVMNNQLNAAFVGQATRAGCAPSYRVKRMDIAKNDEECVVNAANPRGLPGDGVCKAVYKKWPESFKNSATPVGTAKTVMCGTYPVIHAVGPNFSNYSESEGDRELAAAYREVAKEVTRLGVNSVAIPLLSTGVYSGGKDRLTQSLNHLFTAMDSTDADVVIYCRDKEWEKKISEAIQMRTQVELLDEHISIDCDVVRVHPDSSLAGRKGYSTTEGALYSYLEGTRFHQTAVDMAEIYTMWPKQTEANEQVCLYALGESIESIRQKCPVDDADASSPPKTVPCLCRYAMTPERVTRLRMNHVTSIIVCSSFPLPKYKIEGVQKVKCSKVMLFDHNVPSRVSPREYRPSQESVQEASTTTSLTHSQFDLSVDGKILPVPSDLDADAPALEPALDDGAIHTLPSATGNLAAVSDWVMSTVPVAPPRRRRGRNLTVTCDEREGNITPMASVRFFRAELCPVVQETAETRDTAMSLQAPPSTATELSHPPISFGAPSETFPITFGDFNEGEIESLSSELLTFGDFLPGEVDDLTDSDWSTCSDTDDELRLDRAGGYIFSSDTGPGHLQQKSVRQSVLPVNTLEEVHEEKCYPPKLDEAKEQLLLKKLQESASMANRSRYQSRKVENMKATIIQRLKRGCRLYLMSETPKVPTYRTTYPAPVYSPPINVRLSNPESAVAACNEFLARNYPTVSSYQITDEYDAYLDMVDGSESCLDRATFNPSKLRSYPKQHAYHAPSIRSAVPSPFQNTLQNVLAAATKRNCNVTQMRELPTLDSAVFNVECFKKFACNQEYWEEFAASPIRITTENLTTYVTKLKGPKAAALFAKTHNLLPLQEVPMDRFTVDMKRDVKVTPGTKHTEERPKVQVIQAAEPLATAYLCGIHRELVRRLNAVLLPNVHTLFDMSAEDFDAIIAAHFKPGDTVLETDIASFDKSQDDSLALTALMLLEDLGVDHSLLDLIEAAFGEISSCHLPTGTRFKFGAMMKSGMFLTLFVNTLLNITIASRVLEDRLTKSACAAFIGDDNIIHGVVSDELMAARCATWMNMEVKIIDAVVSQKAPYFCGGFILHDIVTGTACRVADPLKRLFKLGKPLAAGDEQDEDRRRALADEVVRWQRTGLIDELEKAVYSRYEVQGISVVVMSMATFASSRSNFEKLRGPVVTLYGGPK", "assay": "Selectivity profile for inhibitors of NSP2Pro chikungunya virus (CHIKV): Full length NSP2 enzyme counterscreen (CHIKV-NSP2) (AID 1964101); further: nearly all actives have a fitted effect of over 65% in size", "settings": "Full-length CHIKV NSP2 protease enzymatic counterscreen; series mostly up to 50.7 µM", "excerpt": "PI: Natalia J. Martinez Ph.D.\nNational Center for Advancing Translational Sciences (NCATS),\nNational Institute of Health (NIH), Rockville, Maryland\nChikungunya virus (CHIKV) is a mosquito-borne RNA virus that has emerged as one of the most important global arboviral threats in the last decade. Although the first CHIKV vaccine has recently been FDA approved for use in healthy adults at increased risk, to date, there are no available antiviral drugs for CHIKV infection. CHIKV nsP2 protease plays a crucial role in the processing of the viral polypeptide precursor to release enzymes required for viral replication, thus making it a promising drug target for antiviral discovery. Here, we established a high-throughput pipeline to identify small molecule inhibitors of nsP2 proteolytic activity. The pipeline is composed of a suite of 1,536-well in vitro assays to support quantitative high-throughput (qHTS) screening campaigns. Specifically, we developed a fluorescence resonance energy transfer (FRET)-based assay using a fluorogenic peptide substrate encompassing an endogenous cleavage site and purified recombinant protease domain (nsP2pro). Using this assay, we interrogated ~37,000 small molecules, including those in drug repurposing libraries as well as chemically diverse and medicinal chemistry-friendly compounds. Hits were selected for follow-up validation against full-length nsP2 and an additional peptide. FRET-based 1,536-well assays for papain, hepatitis C virus NS3-4A, and human furin proteases were implemented to characterize compound selectivity. […] Novel compounds were identified to be potential nsP2 inhibitors and molecular docking analyses were performed to explain the binding mode of selected hits. In vitro antiviral activity was evaluated for a subset of compounds using a high-throughput CHIKV infection assay. To our knowledge, the pipeline presented here is unprecedented for CHIKV antiviral discovery research.\nPROTOCOL TABLE (as described by Inglese J, Shamu CE and Guy RK. 2007)\nSEQUENCE No. (e.g., 1, 2, 3, etc.); […] (e.g., Cells, Incubation, Reagent, etc.); VALUE; DESCRIPTION.\n1; Control / Compound; 20 nL; Echo 655 acoustic dispenser, Greiner 1536-well solid bottom black plate.\n2; Enzyme; 4 uL; BioRAPTR FRD liquid dispenser (Beckman Coulter).\n3; Incubation; 15 min; room temperature.\n4; Reagent; 4 uL; 2.5 uM Peptide 2 substrate.\n5; Incubation; 1 hr; room temperature.\n6; Detection; Fluorescence; WiewLux microplate reader (PerkinElmer), 525 nm excitation, 598/25 nm emission.\nNOTES (numbers refer to sequence numbers above).\n1. Briefly, 20 nL DMSO, positive control ZnAc (20nM final concentration), and test compounds were transferred into a 1,536-well solid bottom black plate (789176-F, Greiner One) via Echo 655 acoustic dispenser (Beckman Coulter). For primary screens, compounds were tested at 7 concentrations, 1:3 dilution points ranging from 25 uM to 34 nM. Follow-up confirmatory screens were carried out at 11 concentrations, 1:3 dilution points from 25 uM to 0.42 nM.\n2. Four uL NSP2 full length enzyme mix (150 nM final concentration) in 10 mM Tris-HCl pH 8.0 with 0.01% Tween 20 assay buffer was dispensed into the plate using a BioRAPTR FRD liquid dispenser (Beckman Coulter).\n3. The plate was incubated at room temperature (protected from light) for 15 min\n4. Four microliter of peptide 2 substrate (2.5 uM final concentration) in assay buffer was added to the plate.\n5. After 1 hour, plates were immediately read on a ViewLux high-throughput CCD imager (Exposure = 10 sec, Gain = High, Speed = Slow, Binning = 2X). The above assay was also incorporated in the NCATS HTS facility41, which allowed for robotic liquid and compound dispensing, microplate handling, and fluorescence reading.\nInglese J, Shamu CE and Guy RK, Reporting data from high throughput screening of small molecule libraries, Nature Chemical Biology, 2007, 3(8): 438-441. doi.org/10.1038/nchembio0807-438.", "values": [{"smiles": "Cn1nnnc1Sc1ncnc2n[nH]c(-c3cccc(S(C)(=O)=O)c3)c12", "Potency": "15.8 µM (active)"}, {"smiles": "C[C@@H]1C[C@@H](O)[C@@]23CO[C@]2(CO)C[C@@H](O)CC3[C@@]12CC(c1ccoc1)OC2=O", "note": "(some centres undefined)", "Potency": "inactive"}, {"smiles": "N#CSc1cc(SC#N)c(N)nc1N", "Potency": "1.03 µM (active)"}, {"smiles": "Oc1ccc(OC2CCCCO2)cc1", "note": "(centres undefined)", "Potency": "inactive"}, {"smiles": "CCC(C)C(=O)OC1C(C)C2(O)C(C=C(CO)CC3(O)C(=O)C(C)=CC32)C2C(C)(C)C12OC(=O)C(C)C", "note": "(centres undefined)", "Potency": "inactive"}, {"smiles": "C=CC(=O)c1ccc2ccccc2c1", "Potency": "11.6 µM (active)"}, {"smiles": "CO[C@]1(NC(=O)CSC(F)F)C(=O)N2C(C(=O)O)=C(CSc3nnnn3CCO)CO[C@H]21", "Potency": "inactive"}, {"smiles": "CCOc1ccc(N(Cc2ccccc2)C(=O)c2nc(S(C)(=O)=O)ncc2Cl)cc1", "Potency": "14.6 µM (active)"}, {"smiles": "COC([CH2][Hg])CNC(=O)c1ccccc1OCC(=O)O", "note": "(centres undefined)", "Potency": "18.3 µM (active)"}]}]}
